Most compounds without a hit are left out; they make up all but 1.1% or so of the library.
BioA inh: BioA (M. tuberculosis) enzyme inhibition | 360,000 tested, 0.096% active | purified M. tuberculosis BioA enzyme, plate reader | inhibition, % at 9.99 µM; in the data active means inhibition above about 40%
3CLpro inhibitor: SARS-CoV 3CLpro protease inhibition | P0C6X7 | recombinant SARS-CoV 3CLpro, quenched FRET peptide cleavage | inhibition, % at 6 µM | 290,000 tested, 0.14% active | AID 1706; in the data active means inhibition above about 12%
MazF activator: increases E. coli MazEF RNase cleavage of RNA. 350,000 tested, 0.32% active. P0AE70. activation, % at 20 µM. FAM/BHQ RNA-DNA oligo cleavage fluorescence, 5 h. AID 504720; in the data active means activation above about 50%
Target sequence (P0AE70 whole entry, looked up): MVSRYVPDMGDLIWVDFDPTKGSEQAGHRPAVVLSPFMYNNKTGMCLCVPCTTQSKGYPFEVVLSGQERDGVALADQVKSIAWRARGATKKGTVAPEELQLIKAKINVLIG
PfHsp40 yeast: compounds rescuing yeast from Plasmodium falciparum HSP40 toxicity. S. cerevisiae expressing PfHsp40, growth rescue, ATP luminescence. growth rescue, % at 12.5 µM. 340,000 tested, 0.68% active. AID 504582; in the data active means growth rescue above about 28%, passing the limit was not always enough;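 further: yeast W303a lacking pdr1 and pdr3 grown in galactose medium; growth measured after three days at 30 °C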
Y pestis TopoI: Y. pestis Topo-I inhibition via cleavage products; Y. pestis Topo-I cleavage product accumulation, plate reader; activity, % at 10 µM; 360,000 tested, 0.064% active; AID 504884; in the data active means activity above about 50%, passing the limit was not always enough
BJeLR lethal: kills HRASV12-expressing BJeLR cells; inhibition, % (concentration not given with the values); 300,000 tested, 0.17% active; BJeLR (HRASV12) viability, CellTiter-Glo ATP luminescence, 48 h; in the data active means inhibition above about 50%
Active calls of the source: *; x = not tested or not shown; + = active, no number; ! = repeats disagree.

SMILES	BioA inh	3CLpro inhibitor	MazF activator	PfHsp40 yeast	Y pestis TopoI	BJeLR lethal
FC(F)(F)c1cc(CCN2C(=S)NC[C@@H]2Cc2ccccc2)cc(C(F)(F)F)c1	0	4	-3	48*	40	-10
C[C@H](O)[C@H]1CC[C@H]2[C@@H]3CCC4=CC(=O)CC[C@]4(C)[C@H]3CC[C@]12C	1	-5	0	158*	20	7
C[C@H](CO)N1C[C@H](C)[C@@H](CN(C)C(=O)Nc2ccc(F)cc2)Oc2c(NC(=O)NC3CCCCC3)cccc2C1=O	2	x	x	x	x	x
CC1C(OC(=O)CCC(=O)NC(C)(C)CO)O[C@H]2OC3(C)CC[C@H]4[C@H](C)CCC1C24OO3 (stereo partly drawn)	-1	0	2	122*	16	0
COC(=O)c1ccccc1NC(=O)Cn1cnc2c(cnn2-c2ccc(C)c(C)c2)c1=O	x	1	17	x	x	-4
CCOc1ccc(Oc2cc(NC(=O)c3ccco3)cc([N+](=O)[O-])c2)cc1	x	2	5	0	-3	x
C[C@@H]1CN([C@H](C)CO)C(=O)c2cc(NC(=O)Nc3ccc4c(c3)OCO4)ccc2O[C@@H](C)CCCCO[C@H]1CN(C)Cc1ccc(Cl)c(Cl)c1	0	x	x	x	x	x
COc1cccc(C2C(C(=O)c3cc4ccccc4o3)=C(O)C(=O)N2c2cc(C)on2)c1 (stereo not drawn)	-2	3	11	2	31	5
CCc1ccccc1OCC(=O)Nc1nc(-c2cccnc2)cs1	0	1	4	237*	15	-6
O=C1NC(Cc2ccccc2)c2nc3ccc(Cl)cc3c(=O)n2-c2cc3ccccc3cc21 (stereo not drawn)	-4	x	-22	x	41	x
CCc1ccc(OCc2n[nH]c(=S)n2Cc2ccccc2)cc1	1	12	3	101*	25	-4
Nc1ncnc2c(C3OC(CO)C(O)C3O)scc12 (stereo not drawn)	x	x	12	145*	9	x
Cc1cccc(C)c1NC(=O)COC(=O)c1c2c(nc3ccccc13)/C(=C\c1ccc3c(c1)OCO3)CCC2	x	-12	-10	1	-6	x
CNC(=O)C1CCC(=O)N1Cc1ccc(C)cc1 (stereo not drawn)	0	-5	-3	0	-2	-2
CN(C(=O)CSc1nnc(-c2ccccc2)n1C)C1CCS(=O)(=O)C1 (stereo not drawn)	x	-5	3	44*	1	2
CN(Cc1cn(C)c2ccccc12)C(=S)Nc1cc(F)cc(F)c1	x	3	-6	57*	-3	-5
COc1ccc(C(=O)Nc2ccncc2)c(OC)c1	x	-1	1	-1	4	-1
O=C(Nc1cc(S(=O)(=O)N2CCCCC2)ccc1Cl)c1ccccc1NS(=O)(=O)c1ccc(F)cc1	x	8	5	-2	-4	51*
Cc1cccc(-n2c(-c3csc(C(C)C)c3)n[nH]c2=S)c1	-2	3	-17	-2	0	5
O=C(Nc1ccccc1)c1ccc(NCCc2ccccc2)c([N+](=O)[O-])c1	x	1	+	0	4	-19
O=C(Oc1ccc(N(C(=O)c2ccncc2)S(=O)(=O)c2ccc(F)cc2)cc1)c1ccncc1	4	6	-6	5	8	1
O=C(c1cc(-c2ccccc2)n[nH]1)N1CCN(S(=O)(=O)c2ccccc2)CC1	-1	-2	5	30*	12	-11
c1ccc(CC2CCN(Cc3ccccn3)CC2)cc1	x	2	4	50*	1	19
CCN1/C(=C\c2ccc3cc(C)ccc3[n+]2CC)Sc2cc(C)c(C)cc21	2	-17	82*	-4	3	38
CCC(=O)Nc1ccc2c(c1)C(=O)N(C)[C@H]1CC[C@@H](CC(=O)N[C@@H](C)c3ccccc3)O[C@H]1CO2	1	x	x	x	x	x
SMILES	BioA inh	3CLpro inhibitor	MazF activator	PfHsp40 yeast	Y pestis TopoI	BJeLR lethal
Nc1c(C(=O)NCc2ccc3c(c2)OCO3)nnn1CC(=O)Nc1ccc(Br)cc1	-1	8	90*	-1	37	8
COc1ccc(S(=O)(=O)NC2CCCCC2)cc1C	2	-5	2	-1	-2	1
COc1cccc(-n2nnc3c(=O)n(Cc4c(F)cccc4Cl)cnc32)c1	0	-4	90*	0	-6	5
COc1ccc(CNC(=O)C[C@@H]2CC[C@H](NC(=O)c3ccc4c(c3)OCO4)[C@@H](CO)O2)cc1	-1	x	x	x	x	x
Nc1ccc(Sc2ccc([N+](=O)[O-])cc2)cc1	x	0	-4	9	-4	2
C[C@H]1CN([C@@H](C)CO)C(=O)c2cc(NS(=O)(=O)c3ccc(F)cc3)ccc2O[C@H]1CN(C)CC1CCCCC1	1	x	x	x	x	x
CC(=O)N1[C@@H]2c3cccc(=O)n3C[C@@H]2[C@@H](CO)[C@@H]1C(=O)NCc1ccc(F)cc1	0	x	x	x	x	x
Cc1nn(-c2ccc3ccccc3c2)c(=O)c2ccccc12	1	2	-5	-1	-7	2
